# Inconclusive results are not listed. The source made the active and inactive calls. Unless noted, no rule for the calls is given here.
# Tests used:
# [1] = RPL19A-GFP modulators, yeast TOR pathway, confirmation, cell-based, S. cerevisiae, flow cytometry, cherry picks, mother/daughter gates (AID 2270;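 active = GFP response below 50% of the DMSO control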); details: S. cerevisiae RPL19A-GFP strain, 3 h, at 10 µM, stronger effect = lower value, 100 = same GFP as DMSO wells
# [2] = LAP4-GFP expression modulators in yeast, confirmation, cell-based, cherry picks, flow cytometry, mother/daughter gates (AID 2271;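 active = GFP response above 150% of the DMSO control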;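 also: ratio of sample to DMSO plate mean so 100% equals DMSO level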); details: S. cerevisiae LAP4-GFP strain, 3 h, at 10 µM, stronger effect = higher value
# [3] = modulators of CIT2-GFP expression in yeast, confirmation, S. cerevisiae, GFP fusion, cherry picks, mother/daughter gates (AID 2274;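 active = GFP response above 150% of the DMSO level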); details: S. cerevisiae CIT2-GFP strain, flow cytometry, 3 h, at 10 µM, stronger effect = higher value
# [4] = yeast TOR pathway RPL19A-GFP modulators, primary screen, cell-based, S. cerevisiae, multiplex flow cytometry (AID 1862; in the data active = percent of DMSO control GFP below about 86%;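 also: lower values mimic rapamycin by blocking the RPL19A rise seen in DMSO cells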); details: S. cerevisiae RPL19A-GFP strain, flow cytometry fluorescence, 3 h; at 10 µM; stronger effect = lower value
# [5] = modulators of CIT2-GFP expression in yeast, primary screen, S. cerevisiae, GFP fusion, multiplex flow cytometry (AID 1870;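 active = percent response above a set limit, the screen-wide mean plus 3 SD, cut at about 130% in these data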;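 also: barcoded CIT2-GFP strain pooled with four other GFP strains with rapamycin as positive control; median GFP fluorescence per well over plate mean of DMSO wells so 100% = DMSO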); details: 3 h, at 10 µM, stronger effect = higher value
# [6] = modulators of LAP4-GFP expression in yeast, primary screen, S. cerevisiae, multiplex flow cytometry (AID 1873;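 active = GFP signal, as percent of the solvent control, above the screen mean plus 3 SD, about 149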); details: 3 h, at 10 µM, stronger effect = higher value
# [7] = inhibitors of CD8+ T cell-vesicle binding, pilot screen, LFA-1/ICAM-1 modulator project, MLPCN validation set, flow cytometry (AID 2523;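 active = response below a set limit, under 55% cells CD8-positive and vesicle-bound, and CD8 cells' 90th-percentile brightness under 279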;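 as to vesicle binding response: mean PE anti-B7-1 fluorescence of CD8+ cells relative to row control; 100% = QL9-loaded vesicles with DMSO vehicle in the same plate row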); details: 2C mouse CD8+ T cells, at 7 µM, stronger effect = lower value; double positive events: measured here: CD8+/vesicle+ event percentage
# [8] = molecular target: Integrin beta-1 (Homo sapiens) + Integrin alpha-4 (Homo sapiens) (UniProt P13612+P05556); test: inhibition of HUTS-21 binding to VLA-4, pilot screen, VLA-4 allosteric modulator project, U937 cells, HUTS-21 mAb, flow cytometry, validation set (AID 2674;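 active = inhibition above 50%, about 3 SD of the validation set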;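 also: antibody binding induced by the VLA-4 ligand LDV present at three times its Kd; 0% = LDV ligand with antibody and no compound and 100% = antibody without LDV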); details: HUTS-21 LIBS mAb binding, at 6.7 µM, stronger effect = higher value
# [9] = superoxide lowering in aged yeast cells, pilot screen, validation compound set (AID 2706;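 active = superoxide response below 65% of plate, a cut near 3 SD across the whole screen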;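 also: yeast exposed to compound for one week at 30 degrees C before staining; 100% = mean of all compound wells on the same plate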); details: S. cerevisiae aging, superoxide DHE fluorescence; at 10 µM; stronger effect = lower value
# [10] = molecular target: Beta-adrenergic receptor kinase 1 (Homo sapiens) (UniProt P25098); test: GRK2 binders displacing RNA aptamer, biochemical, validation, human GRK2, bead flow cytometry (AID 488806;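 active = aptamer binding inhibition above 30%, about 3 SD of noise from non-fluorescent compounds; inactive = inhibition at or below 30%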); details: bead-bound GRK2, FAM-aptamer displacement, at 10 µM, stronger effect = higher value
# [11] = molecular target: AP-2 complex subunit beta (Homo sapiens) (UniProt P63010); test: inhibitors of arrestin peptide binding to AP2, pilot screen, biochemical, validation set, GST-AP2 beads, flow cytometry (AID 504541;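 active = inhibition above 54%, about 3 SD of non-fluorescent compounds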;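 also: AP2 carries R879A mutation and is captured from E. coli lysate; bead-bound FITC arrestin peptide fluorescence measuring arrestin peptide binding to AP2; 0% = DMSO wells and 100% = excess unlabeled arrestin peptide control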); details: FITC arrestin peptide, at 10 µM, stronger effect = higher value
# [12] = yeast V-ATPase proton transport modulators, S. cerevisiae, pHLuorin, HTS validation (AID 504600; in the data active = response above about 15%;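 also: plate controls were DMSO for no effect and reference compound for full effect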); details: S. cerevisiae pHLuorin cytosolic pH, at 10 µM, stronger effect = higher value
# [13] = tested on: anti-desmoglein-3 scFv antibody binding to human DSG3; test: inhibitors of anti-DSG3 scFv binding to DSG3, pilot screen, biochemical, validation compound set, bead-based, flow cytometry (AID 588368;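 active = binding below the plate cutoff, the plate median minus 3 SD, with a reading above zero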;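 also: signal is the median channel fluorescence of bead-bound GFP antibody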); details: Protein G beads, DSG3-Fc, scFv-GFP binding, at 10 µM, stronger effect = lower value
# [14] = inhibitors of fungal efflux pumps CDR1, CDR2, MDR1, pilot screen, validation compound set, multiplex, phenotypic (AID 588506;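 active = efflux inhibition above 0.42, the validation set average plus 4 SD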;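 also: Nile Red retained in cells so higher fluorescence means more efflux inhibition; 0 = negative control wells and 1 = enniatin B 25 µM full block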); details: S. cerevisiae pump-expressing triplex, Nile Red efflux flow cytometry; at 10 µM; stronger effect = higher value
# [15] = molecular target: ATP-binding cassette sub-family B member 6 (Homo sapiens) (UniProt Q9NP58); test: ABCB6 transporter inhibitors, pilot screen, K562-ABCB6 cells, flow cytometry, validation set (AID 588550;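 active = inhibition above the screen-wide mean plus 3 SD, about 51%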;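 also: 0% = DMSO wells and 100% = benzethonium chloride 70 µM positive control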); details: K562-ABCB6 porphyrin accumulation, 1 h, at 10 µM, stronger effect = higher value
# [16] = promoters of myeloid differentiation in arrested cells, primary screen, cell-based, GFP/MAC1 double positive, flow cytometry, validation set (AID 588685;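 active = differentiation response of at least 50%, scaled between solvent and reference control, from cells with both markers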;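 also: compound exposure lasts four days before antibody staining and flow analysis; 0% = DMSO wells and 100% = 5 µM fulvestrant positive control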); details: ER-HoxA9 marrow cells, stronger effect = higher value
# [17] = modulators of MEP2-GFP levels in yeast, primary screen, S. cerevisiae, multiplex flow cytometry (AID 1867;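 active = GFP response, as percent of the DMSO control, above the screen-wide mean plus 3 SD, about 139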;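 also: median GFP channel fluorescence of barcode-gated MEP2-GFP cells measured by flow cytometry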); details: S. cerevisiae MEP2-GFP strain, 3 h, at 10 µM, stronger effect = higher value
# [18] = tested on: Botulinum neurotoxin type F light chain protease (Clostridium botulinum); test: Botulinum neurotoxin type F light chain protease inhibition, multiplex microsphere flow cytometry, validation set (AID 588459); details: multiplex microsphere protease substrate cleavage assay, at 10 µM, stronger effect = higher value
# [19] = molecular target: Botulinum neurotoxin type A (Clostridium botulinum) (UniProt P0DPI0); test: BoNT/A light chain protease inhibitors, biochemical, multiplex microsphere flow cytometry, validation set (AID 588460); details: at 10 µM, stronger effect = higher value
# [20] = molecular target: Lethal factor (Bacillus anthracis) (UniProt P15917); test: Lethal factor protease inhibitors, Bacillus anthracis, multiplex microsphere cleavage assay, validation set (AID 588461); details: flow cytometry, at 10 µM, stronger effect = higher value
# [21] = measured here: daughter cell gate
# [22] = measured here: mother cell gate
# [23] = measured here: daughter cell gate response
# [24] = measured here: mother cell gate response
# Chain of AP-2 complex subunit beta (Homo sapiens) (P63010 whole entry, looked up, one chain of several): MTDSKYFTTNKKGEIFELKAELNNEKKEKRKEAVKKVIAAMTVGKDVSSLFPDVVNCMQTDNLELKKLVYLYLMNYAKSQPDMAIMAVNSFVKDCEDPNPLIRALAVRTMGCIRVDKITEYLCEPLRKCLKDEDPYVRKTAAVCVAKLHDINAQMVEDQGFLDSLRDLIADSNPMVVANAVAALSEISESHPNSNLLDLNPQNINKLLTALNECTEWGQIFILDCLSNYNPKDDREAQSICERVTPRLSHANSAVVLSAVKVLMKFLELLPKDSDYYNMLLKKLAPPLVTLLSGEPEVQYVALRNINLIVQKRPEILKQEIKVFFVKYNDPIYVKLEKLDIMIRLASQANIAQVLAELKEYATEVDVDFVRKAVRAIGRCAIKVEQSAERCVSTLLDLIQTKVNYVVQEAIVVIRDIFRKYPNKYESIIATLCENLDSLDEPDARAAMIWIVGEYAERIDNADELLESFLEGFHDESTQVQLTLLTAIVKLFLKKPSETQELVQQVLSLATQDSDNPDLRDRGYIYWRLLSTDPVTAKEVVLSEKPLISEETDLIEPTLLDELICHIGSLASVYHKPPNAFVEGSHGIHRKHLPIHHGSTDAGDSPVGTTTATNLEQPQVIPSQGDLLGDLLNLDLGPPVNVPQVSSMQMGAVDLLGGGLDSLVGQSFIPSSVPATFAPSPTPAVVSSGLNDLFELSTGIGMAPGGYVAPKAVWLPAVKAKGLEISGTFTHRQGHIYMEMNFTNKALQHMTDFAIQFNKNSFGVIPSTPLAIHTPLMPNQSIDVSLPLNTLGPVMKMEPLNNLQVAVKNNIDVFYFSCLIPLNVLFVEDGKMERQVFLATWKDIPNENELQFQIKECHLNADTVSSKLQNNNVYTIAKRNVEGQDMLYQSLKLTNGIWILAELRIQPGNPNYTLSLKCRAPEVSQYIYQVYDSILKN
# Chain of Beta-adrenergic receptor kinase 1 (Homo sapiens) (P25098 whole entry, looked up): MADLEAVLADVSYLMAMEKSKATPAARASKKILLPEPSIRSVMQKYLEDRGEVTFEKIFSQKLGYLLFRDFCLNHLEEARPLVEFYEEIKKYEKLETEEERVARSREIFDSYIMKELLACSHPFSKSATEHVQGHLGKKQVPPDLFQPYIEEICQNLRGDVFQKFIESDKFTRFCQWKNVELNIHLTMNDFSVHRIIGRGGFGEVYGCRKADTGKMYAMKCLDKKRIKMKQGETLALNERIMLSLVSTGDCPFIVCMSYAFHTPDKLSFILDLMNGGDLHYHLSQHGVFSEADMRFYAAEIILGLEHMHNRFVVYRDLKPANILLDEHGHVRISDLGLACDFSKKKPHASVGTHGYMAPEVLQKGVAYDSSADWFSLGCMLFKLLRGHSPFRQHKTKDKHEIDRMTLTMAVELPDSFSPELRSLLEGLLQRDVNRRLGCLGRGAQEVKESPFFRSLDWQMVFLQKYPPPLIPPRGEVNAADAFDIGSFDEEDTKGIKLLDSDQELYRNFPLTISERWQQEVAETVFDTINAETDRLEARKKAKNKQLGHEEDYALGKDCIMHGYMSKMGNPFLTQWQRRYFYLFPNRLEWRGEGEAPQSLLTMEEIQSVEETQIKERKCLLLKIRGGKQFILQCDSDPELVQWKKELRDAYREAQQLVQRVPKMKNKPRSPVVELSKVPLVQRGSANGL
# Chain of ATP-binding cassette sub-family B member 6 (Homo sapiens) (Q9NP58 whole entry, looked up): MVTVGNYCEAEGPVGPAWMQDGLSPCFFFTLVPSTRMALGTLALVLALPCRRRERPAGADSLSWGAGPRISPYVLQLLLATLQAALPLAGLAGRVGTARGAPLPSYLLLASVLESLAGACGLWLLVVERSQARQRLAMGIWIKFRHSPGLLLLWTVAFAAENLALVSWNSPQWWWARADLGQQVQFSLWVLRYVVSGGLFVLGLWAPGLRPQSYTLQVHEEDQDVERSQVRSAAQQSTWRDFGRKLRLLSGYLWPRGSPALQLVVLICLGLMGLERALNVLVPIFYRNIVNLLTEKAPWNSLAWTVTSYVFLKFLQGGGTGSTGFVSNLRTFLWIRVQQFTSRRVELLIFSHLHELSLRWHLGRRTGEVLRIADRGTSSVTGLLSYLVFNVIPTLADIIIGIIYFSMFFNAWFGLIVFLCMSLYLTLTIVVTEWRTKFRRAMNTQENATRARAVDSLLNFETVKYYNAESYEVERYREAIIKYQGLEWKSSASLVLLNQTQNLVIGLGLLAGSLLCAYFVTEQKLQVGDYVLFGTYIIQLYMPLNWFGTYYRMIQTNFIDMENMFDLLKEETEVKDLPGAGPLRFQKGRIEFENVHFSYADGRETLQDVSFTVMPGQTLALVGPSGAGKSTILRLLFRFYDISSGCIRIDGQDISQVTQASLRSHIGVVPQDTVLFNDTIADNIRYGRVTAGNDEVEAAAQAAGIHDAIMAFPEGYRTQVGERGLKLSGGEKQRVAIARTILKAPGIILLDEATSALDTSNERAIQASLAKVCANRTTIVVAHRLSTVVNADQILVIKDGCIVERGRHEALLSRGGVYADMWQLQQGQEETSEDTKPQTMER
# Chain of Integrin beta-1 (Homo sapiens) + Integrin alpha-4 (Homo sapiens) (P05556 whole entry, looked up): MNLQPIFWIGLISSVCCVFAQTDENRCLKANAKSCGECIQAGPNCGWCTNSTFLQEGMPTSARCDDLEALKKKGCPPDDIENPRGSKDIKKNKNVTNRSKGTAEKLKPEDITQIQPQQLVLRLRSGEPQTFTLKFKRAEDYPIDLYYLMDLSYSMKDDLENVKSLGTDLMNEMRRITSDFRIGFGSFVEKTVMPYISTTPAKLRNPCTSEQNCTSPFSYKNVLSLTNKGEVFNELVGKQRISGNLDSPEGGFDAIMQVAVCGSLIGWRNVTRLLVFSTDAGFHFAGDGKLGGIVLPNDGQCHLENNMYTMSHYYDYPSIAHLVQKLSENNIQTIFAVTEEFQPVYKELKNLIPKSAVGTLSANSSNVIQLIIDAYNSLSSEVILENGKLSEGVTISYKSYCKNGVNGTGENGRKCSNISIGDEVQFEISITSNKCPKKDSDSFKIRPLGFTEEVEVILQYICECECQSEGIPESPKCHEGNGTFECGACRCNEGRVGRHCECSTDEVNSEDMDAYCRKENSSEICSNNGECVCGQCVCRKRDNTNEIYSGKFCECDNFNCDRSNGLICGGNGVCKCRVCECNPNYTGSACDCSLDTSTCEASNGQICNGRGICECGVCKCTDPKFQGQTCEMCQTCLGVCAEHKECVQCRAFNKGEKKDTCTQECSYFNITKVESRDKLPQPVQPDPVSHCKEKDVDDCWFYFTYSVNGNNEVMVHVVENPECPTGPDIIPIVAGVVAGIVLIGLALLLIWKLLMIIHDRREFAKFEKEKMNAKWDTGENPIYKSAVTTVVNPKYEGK
# Chain of Integrin beta-1 (Homo sapiens) + Integrin alpha-4 (Homo sapiens) (P13612 whole entry, looked up): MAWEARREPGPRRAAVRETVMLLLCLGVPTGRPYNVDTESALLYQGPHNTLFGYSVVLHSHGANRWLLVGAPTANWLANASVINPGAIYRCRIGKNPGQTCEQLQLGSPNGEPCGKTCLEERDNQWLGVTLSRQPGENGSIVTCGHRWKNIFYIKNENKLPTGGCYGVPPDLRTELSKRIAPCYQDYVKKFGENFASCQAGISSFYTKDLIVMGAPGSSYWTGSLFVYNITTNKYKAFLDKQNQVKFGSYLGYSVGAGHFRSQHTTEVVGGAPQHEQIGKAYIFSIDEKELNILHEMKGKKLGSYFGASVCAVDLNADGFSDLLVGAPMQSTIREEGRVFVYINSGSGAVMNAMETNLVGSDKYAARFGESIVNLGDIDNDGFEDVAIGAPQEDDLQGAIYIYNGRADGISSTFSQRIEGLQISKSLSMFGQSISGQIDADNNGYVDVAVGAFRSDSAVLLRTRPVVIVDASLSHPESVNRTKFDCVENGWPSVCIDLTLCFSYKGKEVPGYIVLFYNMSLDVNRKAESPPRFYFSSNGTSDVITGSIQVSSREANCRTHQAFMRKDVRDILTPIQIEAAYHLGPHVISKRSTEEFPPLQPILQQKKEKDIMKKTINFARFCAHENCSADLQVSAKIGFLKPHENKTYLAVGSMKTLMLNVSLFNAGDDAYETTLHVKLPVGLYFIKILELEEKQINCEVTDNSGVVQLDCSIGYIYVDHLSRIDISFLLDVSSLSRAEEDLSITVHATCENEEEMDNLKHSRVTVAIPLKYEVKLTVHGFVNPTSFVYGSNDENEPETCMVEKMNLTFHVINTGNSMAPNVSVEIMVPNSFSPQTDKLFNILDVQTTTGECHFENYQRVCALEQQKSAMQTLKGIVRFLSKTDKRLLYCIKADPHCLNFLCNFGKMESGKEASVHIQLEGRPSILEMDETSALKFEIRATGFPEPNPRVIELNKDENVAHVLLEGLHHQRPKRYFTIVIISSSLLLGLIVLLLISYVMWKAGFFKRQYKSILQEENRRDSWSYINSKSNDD
smiles,measurement,setting,value
O=C1NC(=O)N(CCC2=CCCCC2)C(=O)/C1=C/c1cccs1,GFP response vs DMSO,[1],98.4% (inactive)
same,GFP response vs DMSO,[1]; [21],97.9%
same,GFP response vs DMSO,[1]; [22],97.6%
same,GFP response relative to DMSO,[2],134% (inactive)
same,GFP response relative to DMSO,[2]; [23],128%
same,GFP response relative to DMSO,[2]; [24],138%
same,"GFP response, % of DMSO",[3],91.2% (inactive)
same,"GFP response, % of DMSO",[3]; [21],93.6%
same,"GFP response, % of DMSO",[3]; [22],86.7%
COc1cc(/C=C/C(=O)c2c(O)n(CCc3ccccc3)c(=O)[nH]c2=O)ccc1O,GFP response vs DMSO,[1],103% (inactive)
same,GFP response vs DMSO,[1]; [21],104%
same,GFP response vs DMSO,[1]; [22],103%
same,GFP response relative to DMSO,[2],90% (inactive)
same,GFP response relative to DMSO,[2]; [23],90.4%
same,GFP response relative to DMSO,[2]; [24],88.9%
same,"GFP response, % of DMSO",[3],115% (inactive)
same,"GFP response, % of DMSO",[3]; [21],114%
same,"GFP response, % of DMSO",[3]; [22],112%
CCOC(=O)c1cncn1C(C)c1ccccc1 (stereo unspecified),percent of DMSO control GFP,[4],104% (inactive)
same,percent response of DMSO control,[5],106% (inactive)
same,GFP response vs DMSO,[6],80.2% (inactive)
same,double positive events,[7],60%
same,vesicle binding response,[7],404% (inactive)
same,inhibition,[8],7.85% (inactive)
same,superoxide response (% of plate),[9],97% (inactive)
same,aptamer binding inhibition,[10],4% (inactive)
same,inhibition,[11],-10.9% (inactive)
same,response,[12],2.71% (inactive)
same,binding (% of control),[13],101% (inactive)
same,efflux inhibition (fraction of control),[14],0.27 (inactive)
same,inhibition,[15],12% (inactive)
same,differentiation response,[16],2.2% (inactive)
Nc1ccc(N=Nc2ccccc2)cc1,GFP response vs DMSO,[1],98.4% (inactive)
same,GFP response vs DMSO,[1]; [21],98.4%
same,GFP response vs DMSO,[1]; [22],96.2%
same,GFP response relative to DMSO,[2],110% (inactive)
same,GFP response relative to DMSO,[2]; [23],106%
same,GFP response relative to DMSO,[2]; [24],111%
same,"GFP response, % of DMSO",[3],100% (inactive)
same,"GFP response, % of DMSO",[3]; [21],93.8%
same,"GFP response, % of DMSO",[3]; [22],99.3%
O=C1C=Cc2ccccc2C1=O,percent of DMSO control GFP,[4],102% (inactive)
same,GFP response vs DMSO,[17],116% (inactive)
same,percent response of DMSO control,[5],116% (inactive)
same,GFP response vs DMSO,[6],89.1% (inactive)
same,double positive events,[7],43.3%
same,vesicle binding response,[7],71.6% (active)
same,inhibition,[8],-65.3% (inactive)
same,superoxide response (% of plate),[9],129% (inactive)
same,aptamer binding inhibition,[10],2% (inactive)
same,inhibition,[11],8% (inactive)
same,response,[12],1.9% (inactive)
same,binding (% of control),[13],109% (inactive)
same,inhibition,[18],-1.2% (inactive)
same,inhibition,[19],1.7% (inactive)
same,inhibition,[20],1.9% (inactive)
same,efflux inhibition (fraction of control),[14],-0.09 (inactive)
same,inhibition,[15],7% (inactive)
same,differentiation response,[16],5.73% (inactive)
O=C1NC(=O)N(Cc2ccco2)C(=O)/C1=C\c1ccc(-c2ccc(F)cc2)o1,GFP response vs DMSO,[1],96.9% (inactive)
same,GFP response vs DMSO,[1]; [21],97.6%
same,GFP response vs DMSO,[1]; [22],94%
same,GFP response relative to DMSO,[2],119% (inactive)
same,GFP response relative to DMSO,[2]; [23],115%
same,GFP response relative to DMSO,[2]; [24],121%
same,"GFP response, % of DMSO",[3],91.7% (inactive)
same,"GFP response, % of DMSO",[3]; [21],99.3%
same,"GFP response, % of DMSO",[3]; [22],83.7%
CCOC(=O)C1=C(C)OC(N)=C(C(=O)OCC)[C@@]12C(=O)N(CC(N)=O)c1ccccc12,percent of DMSO control GFP,[4],90.9% (inactive)
same,GFP response vs DMSO,[17],120% (inactive)
same,percent response of DMSO control,[5],110% (inactive)
same,GFP response vs DMSO,[6],71% (inactive)
same,double positive events,[7],43.7%
same,vesicle binding response,[7],66.2% (active)
same,inhibition,[8],18.1% (inactive)
same,superoxide response (% of plate),[9],104% (inactive)
same,aptamer binding inhibition,[10],-1% (inactive)
same,inhibition,[11],-3.6% (inactive)
same,response,[12],1.98% (inactive)
same,binding (% of control),[13],104% (inactive)
same,inhibition,[18],0.6% (inactive)
same,inhibition,[19],-0.3% (inactive)
same,inhibition,[20],0.4% (inactive)
same,efflux inhibition (fraction of control),[14],-0.31 (inactive)
same,inhibition,[15],6% (inactive)
same,differentiation response,[16],4.09% (inactive)

# — PubChem BioAssay
